Test results as given in the supplement of paper PMC8728848.
This is one part of a sample in which the strongest signals are shown more often than they occur.

Assays:
Test in all cases: glycan array binding signal (z-score within array); higher = stronger binding
Settings in all cases: glycan notation: IUPAC condensed, linker removed
[1] = target: GlcA3S(b1-3)Gal(b1-4)GlcNAc(b1-2)Man
Summary of the method: (§1)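 The binding signal is a Z-score computed within each array. Data were drawn from 3228 arrays in the Consortium for Functional Glycomics database, restricted to those with a known protein sequence. Scores were averaged over arrays of the same protein sequence at different concentrations or buffers, and over linkers, and negative values can be taken as non-binding.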

[2] = target: GlcNAc(a1-4)Gal(b1-4)GlcNAc
Summary of the method: as §1

[3] = target: GlcNAc(b1-2)Man(a1-3)[GlcNAc(b1-4)][GlcNAc(b1-2)Man(a1-6)]Man(b1-4)GlcNAc(b1-4)GlcNAc
Summary of the method: as §1

[4] = target: GlcNAc(b1-2)[GlcNAc(b1-4)]Man(a1-3)[GlcNAc(b1-4)][GlcNAc(b1-2)Man(a1-6)]Man(b1-4)GlcNAc(b1-4)GlcNAc
Summary of the method: as §1

GlcNAc(b1-3)Fuc = target: GlcNAc(b1-3)Fuc
Summary of the method: as §1

[5] = target: GlcNAc(b1-3)Gal(b1-3)GalNAc
Summary of the method: as §1

[6] = target: GlcNAc(b1-3)Gal(b1-4)GlcNAc(b1-2)[GlcNAc(b1-3)Gal(b1-4)GlcNAc(b1-6)]Man(a1-6)[GlcNAc(b1-3)Gal(b1-4)GlcNAc(b1-2)Man(a1-3)]Man(b1-4)GlcNAc(b1-4)GlcNAc
Summary of the method: as §1

[7] = target: GlcNAc(b1-3)Gal(b1-4)GlcNAc(b1-3)Gal(b1-4)GlcNAc(b1-2)Man(a1-3)[GlcNAc(b1-3)Gal(b1-4)GlcNAc(b1-3)Gal(b1-4)GlcNAc(b1-2)Man(a1-6)]Man(b1-4)GlcNAc(b1-4)GlcNAc
Summary of the method: as §1

[8] = target: GlcNAc(b1-3)Gal(b1-4)GlcNAc(b1-3)Gal(b1-4)GlcNAc(b1-3)Gal(b1-4)GlcNAc(b1-2)[GlcNAc(b1-3)Gal(b1-4)GlcNAc(b1-3)Gal(b1-4)GlcNAc(b1-3)Gal(b1-4)GlcNAc(b1-6)]Man(a1-6)[GlcNAc(b1-3)Gal(b1-4)GlcNAc(b1-3)Gal(b1-4)GlcNAc(b1-3)Gal(b1-4)GlcNAc(b1-2)Man(a1-3)]Man(b1-4)GlcNAc(b1-4)[Fuc(a1-6)]GlcNAc
Summary of the method: as §1

GlcNAc(b1-3)GalNAc = target: GlcNAc(b1-3)GalNAc
Summary of the method: as §1

[9] = target: GlcNAc(b1-4)GlcNAc(b1-4)GlcNAc
Summary of the method: as §1

GlcNAc(b1-6)GalNAc = target: GlcNAc(b1-6)GalNAc
Summary of the method: as §1

Kdn(a2-3)Gal(b1-4)GlcNAc = target: Kdn(a2-3)Gal(b1-4)GlcNAc
Summary of the method: as §1

[10] = target: Man(a1-2)Man(a1-2)Man(a1-3)Man
Summary of the method: as §1

Man(a1-3)[Man(a1-6)]Man = target: Man(a1-3)[Man(a1-6)]Man
Summary of the method: as §1

[11] = target: Man(a1-3)[Man(a1-6)]Man(b1-4)GlcNAc(b1-4)[Fuc(a1-6)]GlcNAc
Summary of the method: as §1

[12] = target: Neu5Ac(a2-3)Gal(b1-3)GlcNAc(b1-2)Man(a1-3)[GlcNAc(b1-4)][Neu5Ac(a2-3)Gal(b1-3)GlcNAc(b1-2)Man(a1-6)]Man(b1-4)GlcNAc(b1-4)GlcNAc
Summary of the method: as §1

[13] = target: Neu5Ac(a2-3)Gal(b1-4)GlcNAc(b1-3)Gal(b1-4)[Fuc(a1-3)]GlcNAc
Summary of the method: as §1

[14] = target: Neu5Ac(a2-3)[Neu5Ac(a2-6)]GalNAc
Summary of the method: as §1

[15] = target: Neu5Ac(a2-6)Gal(b1-4)GlcNAc(b1-2)Man(a1-3)[Man(a1-6)]Man(b1-4)GlcNAc(b1-4)GlcNAc
Summary of the method: as §1

[16] = target: Neu5Ac(a2-6)Gal(b1-4)GlcNAc(b1-3)Gal(b1-4)GlcNAc
Summary of the method: as §1

[17] = target: Neu5Ac(a2-6)Gal(b1-4)GlcNAc(b1-3)Gal(b1-4)GlcNAc(b1-3)Gal(b1-4)GlcNAc(b1-2)Man(a1-3)[Neu5Ac(a2-6)Gal(b1-4)GlcNAc(b1-3)Gal(b1-4)GlcNAc(b1-3)Gal(b1-4)GlcNAc(b1-2)Man(a1-6)]GalNAc
Summary of the method: as §1

[18] = target: Neu5Ac(a2-6)Gal(b1-4)GlcNAc(b1-3)[Neu5Ac(a2-6)Gal(b1-4)GlcNAc(b1-6)]GalNAc
Summary of the method: as §1

[19] = target: Neu5Ac(a2-6)GlcNAc(b1-4)GlcNAc
Summary of the method: as §1

[20] = target: Neu5Ac(a2-8)Neu5Ac(a2-8)Neu5Ac(a2-3)[Gal(b1-3)GalNAc(b1-4)]Gal(b1-4)Glc
Summary of the method: as §1

[21] = target: Neu5Ac(a2-8)Neu5Ac(a2-8)Neu5Ac(a2-3)[GalNAc(b1-4)]Gal(b1-4)Glc
Summary of the method: as §1

[22] = target: Neu5Gc(a2-3)Gal(b1-4)GlcNAc
Summary of the method: as §1

[23] = target: Neu5Gc(b2-6)Gal(b1-4)GlcNAc
Summary of the method: as §1

B1: GS13599A-bth-520-23-520 (Bacteroides thetaiotaomicron) (protein)
chain: SEDTMDRINKDHDHTTSVASRFILADVITSTAFSNASGDINTYASSYIEYEVGVDNQLYYAEVRENEPSSSSTFNNSWNGIYSSLKNARIIIDQCGEGGRDHGNDVTRGMAEVMAAYNCALIADFFGDAPCSQAALVDEKGSPVYMTPKMDTQQEIYTQIISYLDDAIANLQKEDLADVTEQDFLYAGDADKWLKFAYGLKARYTMRLINRSSNKSADYEKVLDYVSKSFTSADDQAAFDIYDSNNINPFYGFYNSRAGFGASTSLGTKLLAYNDPRANRAFFTPIVDKKRSQVAANDPSLVPAPNGSPDQSTSKYGISAFVYAKTAPTLLMSYHELMFLKAEALCRLNRDAEDALKEAVVAGLLNAENSISIAIKELGSGLNTNSSEVITETSAGKYFDDVVKAKYAANPLQETMIQKYLAMWGASGEATETYNDFRRMKGLNENFITLTNPNNSSKFPLRYPYGNSDTAANPEVKAAYGNGDYVYSEPVWWAGGSR
glycan array binding signal (z-score) [1]: -0.448 | glycan array binding signal (z-score) [2]: -0.237 | glycan array binding signal (z-score) [3]: 2.52 | glycan array binding signal (z-score) [4]: -1.27 | glycan array binding signal (z-score) (GlcNAc(b1-3)Fuc): -0.118 | glycan array binding signal (z-score) [5]: 1.12 | glycan array binding signal (z-score) [6]: 1.84 | glycan array binding signal (z-score) [7]: 1.66 | glycan array binding signal (z-score) [8]: 0.815 | glycan array binding signal (z-score) (GlcNAc(b1-3)GalNAc): -0.348 | glycan array binding signal (z-score) [9]: -0.942 | glycan array binding signal (z-score) (GlcNAc(b1-6)GalNAc): -0.798 | glycan array binding signal (z-score) (Kdn(a2-3)Gal(b1-4)GlcNAc): 0.096 | glycan array binding signal (z-score) [10]: 0.245 | glycan array binding signal (z-score) (Man(a1-3)[Man(a1-6)]Man): 0.71 | glycan array binding signal (z-score) [11]: 0.777 | glycan array binding signal (z-score) [12]: 0.566 | glycan array binding signal (z-score) [13]: -0.897 | glycan array binding signal (z-score) [14]: -0.336 | glycan array binding signal (z-score) [15]: 0.864 | glycan array binding signal (z-score) [16]: -1.27 | glycan array binding signal (z-score) [17]: 2.37 | glycan array binding signal (z-score) [18]: 0.2 | glycan array binding signal (z-score) [19]: 0.611 | glycan array binding signal (z-score) [20]: 1.71 | glycan array binding signal (z-score) [21]: -1.68 | glycan array binding signal (z-score) [22]: -0.966 | glycan array binding signal (z-score) [23]: -0.127
